Here are results for five molecules from PubChem BioAssay (EPA / NIEHS).

Molecules are shown by their SMILES. Inconclusive results are not listed. Calls of active or inactive are those of the source. How the source made its calls, unless noted: active means hit-call score of the fitted dose curve at least 0.9, where 1 is the maximum; inconclusive means response in the unintended direction; inactive means score below 0.9.

The nature of assay [1]: ATG_M_61_CIS: Attagene CIS-FACTORIAL HepG2 Assay for M61 Transcription Factor (Internal Marker) (AID 2282937; active means hit-call score of the fitted dose curve at least 0.9, where 1 is the maximum; inactive means score below 0.9). As to conditions: HepG2 Attagene CIS-FACTORIAL M61 internal marker reporter; actives raise or lower the signal. In outline:
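Fluorescence from labelled cDNA fragments, separated by capillary electrophoresis, quantifies reporter induction. HepG2 cells bearing transiently transfected cis-promoter MRTUs were incubated with test chemical for 24 h; DMSO defined baseline for gain/loss fitting.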

Assay [2] is described as follows: ATG_EGR_CIS: Attagene CIS-FACTORIAL HepG2 Assay for human Early Growth Response 1 (EGR1) (AID 2282938; active means hit-call score of the fitted dose curve at least 0.9, where 1 is the maximum; inactive means score below 0.9). To be noted: HepG2 Attagene CIS-FACTORIAL EGR reporter mRNA; actives raise or lower the signal. In outline: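 Cell-based multiplex transcription assay: HepG2 carrying transfected cis-element reporter units, 24 h chemical treatment. Fluorescence from capillary electrophoresis of RT-PCR products gives mRNA levels; fitting is bidirectional relative to DMSO.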

A short description of assay [3]: ATG_M_06_CIS: Attagene CIS-FACTORIAL HepG2 Assay for M06 Transcription Factor (Internal Marker) (AID 2282950; active means hit-call score of the fitted dose curve at least 0.9, where 1 is the maximum; inactive means score below 0.9). As to conditions: HepG2 Attagene CIS-FACTORIAL M06 internal marker reporter; actives raise or lower the signal. In outline:
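One of many multiplexed endpoints: HepG2 reporter mRNA after 24 h dosing, detected by RT-PCR and capillary electrophoresis fluorescence; gain or loss of signal analysed against DMSO.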

The nature of assay [4]: ATG_PPRE_CIS: Attagene CIS-FACTORIAL HepG2 Assay for human Peroxisome Proliferator-activated Response Element (PPRE) (AID 2282958; active means hit-call score of the fitted dose curve at least 0.9, where 1 is the maximum; inactive means score below 0.9). To be noted: HepG2 PPRE cis-element reporter, Attagene transcription factor profiling; actives raise or lower the signal. Put shortly: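 Multiplexed reporter transcription units under cis-regulatory promoters were transfected into HepG2 cells to capture endogenous factor activity. A 24 h incubation preceded RNA isolation and fluorescent RT-PCR fragment analysis.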

Assay [5] can be described thus: ATG_RORE_CIS: Attagene CIS-FACTORIAL HepG2 Assay for human RAR-related Orphan Receptor Element (RORE) (AID 2282959; active means hit-call score of the fitted dose curve at least 0.9, where 1 is the maximum; inactive means score below 0.9). To be noted: HepG2 Attagene cis-factorial RORE reporter, mRNA; actives raise or lower the signal. Put shortly:
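Fluorescence intensity of reporter-specific cDNA fragments, separated by capillary electrophoresis, gives the signal. Source: HepG2 liver cells transiently transfected with cis-element reporters and exposed 24 h; DMSO-normalized bidirectional fit.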

Assay [6] is described as follows: ATG_TGFb_CIS: Attagene CIS-FACTORIAL HepG2 Assay for human Transforming Growth Factor (TGF) (AID 2282967; active means hit-call score of the fitted dose curve at least 0.9, where 1 is the maximum; inactive means score below 0.9). As to conditions: HepG2 Attagene CIS TGFb reporter, mRNA transcription; actives raise or lower the signal. Put shortly: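 After a 24-hour incubation with compound, transfected HepG2 cells were lysed for RNA; reporter cDNA was amplified, fluorescently end-labeled and separated by CE. DMSO served as baseline for bidirectional fits.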

Assay [7] can be described thus: ATG_M_19_TRANS: Attagene TRANS-FACTORIAL HepG2 Assay for M19 Transcription Factor (Internal Marker) (AID 2282974). As to conditions: HepG2 Attagene TRANS-FACTORIAL M19 internal marker reporter. In outline:
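Measured here: internal-marker reporter transcript from HepG2 cells transfected with MRTUs, harvested at 24 h. cDNA PCR products were 6-FAM labelled by primer extension, cut with HpaI for 2 h at 37 C, and resolved by CE.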

The target in assay [8] is Hepatocyte nuclear factor 4-alpha (Homo sapiens) (UniProt P41235). Description: ATG_HNF4a_TRANS: Attagene TRANS-FACTORIAL HepG2 Assay for human Hepatocyte Nuclear Factor 4 alpha (HNF4a) (AID 2282982). As to conditions: HepG2 HNF4a transactivation reporter, mRNA readout. Put shortly: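 Transfected HepG2 reporter cells are dosed for 24 h; reporter RNA is reverse-transcribed, amplified, fluorescently labelled and HpaI-digested before CE sizing. Positive-direction fit against DMSO.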

For assay [9], the target named is Nuclear receptor subfamily 1 group I member 2 (Homo sapiens) (UniProt O75469). The assay can be described thus: ATG_PXR_TRANS: Attagene TRANS-FACTORIAL HepG2 Assay for human Pregnane X Receptor (PXR) (AID 2283008). Put shortly:
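Measures mRNA induction of a GAL4-UAS-driven reporter in human HepG2 cells transiently expressing PXR fused to Gal4, following 24 h treatment. DMSO served as negative control and baseline.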

Assay [10] has as its target Retinoic acid receptor RXR-alpha (Homo sapiens) (UniProt P19793). Description: ATG_RXRa_TRANS: Attagene TRANS-FACTORIAL HepG2 Assay for human Retinoid X Receptor alpha (RXRa) (AID 2283012). In outline:
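HepG2 cells transiently transfected with multiplexed GAL4-UAS reporter units and chimeric NR-GAL4 fusions, dosed 24 h. Reporter mRNA measured by RT-PCR, FAM labelling, HpaI digestion and capillary electrophoresis; gain-of-signal fitted relative to DMSO baseline.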

The target in assay [11] is Cellular tumor antigen p53 (Homo sapiens) (UniProt P04637). Description: TOX21_p53_BLA_p2_ratio: Tox21 HCT-116 p53 Agonism Beta-lactamase Assay, Ratio, Phase 2 (AID 2283592). In outline:
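HCT116 cells carrying a p53-responsive beta-lactamase reporter were plated, incubated 5 h at 37C, then dosed with compounds in DMSO (217-fold dilution) for 16 h. CCF4-AM substrate was added for 2 h at room temperature; the 460/530 nm emission ratio gave gain-of-signal activity relative to DMSO.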

The target is the same in assay [12]. Description: TOX21_p53_BLA_p3_ratio: Tox21 HCT-116 p53 Agonism Beta-lactamase Assay, Ratio, Phase 3 (AID 2283596). In outline:
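HCT116 p53-bla cells (4000/well) given compound in DMSO (217-fold dilution) after 5 h, incubated 16 h at 37C. CCF4-AM substrate 2 h at room temperature; 460/530 nm emission ratio, gain fitted against DMSO.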

Assay [13] has the same target. Description: TOX21_p53_BLA_p5_ratio: Tox21 HCT-116 p53 Agonism Beta-lactamase Assay, Ratio, Phase 5 (AID 2283599). Put shortly:
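Beta-lactamase reporter ratio (blue 460 nm over green 530 nm, 405 nm excitation) after 2 h CCF4-AM loading, in HCT-116 cells exposed 16 h at 37 C to compounds pinned at 217-fold dilution. Increases relative to DMSO baseline scored.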

The target is the same in assay [14]. Description: TOX21_p53_BLA_p4_ratio: Tox21 HCT-116 p53 Agonism Beta-lactamase Assay, Ratio, Phase 4 (AID 2283601). Put shortly: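 Signal is the blue/green (460nm/530nm) ratio of cleaved versus uncleaved CCF4-AM substrate, read after 2 h substrate loading. Cells were HCT116 carrying the p53-responsive beta-lactamase reporter, dosed 16 h at 37C, 5% CO2; CellTiter-Glo measured in parallel.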

Assay [15] is described as follows: ATG_GRE_CIS: Attagene CIS-FACTORIAL HepG2 Assay for human Glucocorticoid Response Elements (GRE) (AID 2282947; active means hit-call score of the fitted dose curve at least 0.9, where 1 is the maximum; inactive means score below 0.9). To be noted: HepG2 GRE cis-reporter, Attagene multiplex mRNA; actives raise or lower the signal. Put shortly: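 Assay uses human hepatoma HepG2 cells transfected with cis-promoter reporter units, exposed 24 h. mRNA from reporters detected by RT-PCR plus capillary electrophoresis; DMSO serves as negative control and baseline.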

Assay [16] can be described thus: ATG_M_06_TRANS: Attagene TRANS-FACTORIAL HepG2 Assay for M06 Transcription Factor (Internal Marker) (AID 2282983). To be noted: HepG2 Attagene TRANS M06 internal marker reporter. In outline:
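HepG2 cells transiently transfected with multiplexed GAL4-UAS reporter transcription units; after 24 h compound exposure, reporter mRNA measured by RT-PCR, FAM-labelled primer extension, HpaI digestion and capillary electrophoresis. Gain-of-signal fitted versus DMSO baseline; background control readout.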

Assay [17] deals with Nuclear respiratory factor 1 (Homo sapiens) (UniProt Q16656). The assay can be described thus: ATG_NRF1_CIS: Attagene CIS-FACTORIAL HepG2 Assay for human Nuclear Respiratory Factor 1 (NRF1) Orphan Gene (AID 2282987; active means hit-call score of the fitted dose curve at least 0.9, where 1 is the maximum; inactive means score below 0.9). To be noted: HepG2 NRF1 cis-element reporter, Attagene multiplex; actives raise or lower the signal. Put shortly: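 Transcriptional reporter readout, one component of a 52-endpoint multiplexed HepG2 panel. Exposure 24 h; mRNA detected via RT-PCR and fluorescent capillary electrophoresis; fitting in both directions against DMSO.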

Assay [18] is described as follows: ATG_NFI_CIS: Attagene CIS-FACTORIAL HepG2 Assay for human Nuclear Factor I (NFI) (AID 2282989; active means hit-call score of the fitted dose curve at least 0.9, where 1 is the maximum; inactive means score below 0.9). To be noted: HepG2 cis-regulatory reporter, NFI response element transcription; actives raise or lower the signal. In outline: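 Reporter transcription driven by endogenous transcription factors in HepG2 cells; 24 h treatment. Quantitation by labelled RT-PCR fragments on capillary electrophoresis, gain- or loss-of-signal relative to DMSO.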

Assay [19] has as its target human Retinoid X Receptor beta (RXRb), RXRB (gene 6257) (UniProt P28702). The assay can be described thus: ATG_RXRb_TRANS: Attagene TRANS-FACTORIAL HepG2 Assay for human Retinoid X Receptor beta (RXRb) (AID 2283013). In outline:
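HepG2 cells transiently transfected with multiplexed reporter units driven by GAL4-UAS and exogenous chimeric NR-Gal4 proteins; treated 24 h. Reporter mRNA measured by RT-PCR, 6-FAM labelling and capillary electrophoresis; gain-of-signal fitted versus DMSO baseline.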

The nature of assay [20]: TOX21_p53_BLA_p5_viability: Viability Assessment in the Tox21 HCT-116 p53 Agonism Beta-lactamase Assay, Phase 5 (AID 2283600). In outline: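 Cells were plated at 4000/well, rested 5 h at 37C, then given compounds in DMSO (217-fold dilution) for 16 h at 37C, 5% CO2. Following the CCF4-AM beta-lactamase read, CellTiter-Glo was added and luminescence was read after 30 min at room temperature.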

Nuclear respiratory factor 1 (Homo sapiens), sequence (Q16656 whole entry, looked up): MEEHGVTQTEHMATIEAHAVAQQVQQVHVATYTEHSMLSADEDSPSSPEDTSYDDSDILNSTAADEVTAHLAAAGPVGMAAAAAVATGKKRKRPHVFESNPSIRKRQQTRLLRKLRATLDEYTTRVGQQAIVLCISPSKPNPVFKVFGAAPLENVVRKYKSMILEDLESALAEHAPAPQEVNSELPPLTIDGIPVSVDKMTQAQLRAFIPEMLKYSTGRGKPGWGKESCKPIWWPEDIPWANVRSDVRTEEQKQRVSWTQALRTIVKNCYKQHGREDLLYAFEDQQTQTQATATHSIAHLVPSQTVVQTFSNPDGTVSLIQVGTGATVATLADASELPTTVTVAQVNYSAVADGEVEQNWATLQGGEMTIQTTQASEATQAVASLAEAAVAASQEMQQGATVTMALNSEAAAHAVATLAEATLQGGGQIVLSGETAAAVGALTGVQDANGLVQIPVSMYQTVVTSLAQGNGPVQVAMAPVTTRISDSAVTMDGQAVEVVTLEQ
Nuclear receptor subfamily 1 group I member 2 (Homo sapiens), sequence (O75469 whole entry, looked up, the tested form may be a part): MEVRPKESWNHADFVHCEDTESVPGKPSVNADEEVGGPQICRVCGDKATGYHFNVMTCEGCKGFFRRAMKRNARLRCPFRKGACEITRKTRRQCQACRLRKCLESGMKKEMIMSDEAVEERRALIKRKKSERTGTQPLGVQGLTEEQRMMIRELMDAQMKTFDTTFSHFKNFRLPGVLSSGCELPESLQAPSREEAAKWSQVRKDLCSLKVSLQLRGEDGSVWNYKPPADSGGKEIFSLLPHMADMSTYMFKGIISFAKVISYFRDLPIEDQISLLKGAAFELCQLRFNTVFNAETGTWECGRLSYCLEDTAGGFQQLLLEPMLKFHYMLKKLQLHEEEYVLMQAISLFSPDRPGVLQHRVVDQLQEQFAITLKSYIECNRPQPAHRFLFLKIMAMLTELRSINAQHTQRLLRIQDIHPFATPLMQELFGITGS
Cellular tumor antigen p53 (Homo sapiens), sequence (P04637 whole entry, looked up): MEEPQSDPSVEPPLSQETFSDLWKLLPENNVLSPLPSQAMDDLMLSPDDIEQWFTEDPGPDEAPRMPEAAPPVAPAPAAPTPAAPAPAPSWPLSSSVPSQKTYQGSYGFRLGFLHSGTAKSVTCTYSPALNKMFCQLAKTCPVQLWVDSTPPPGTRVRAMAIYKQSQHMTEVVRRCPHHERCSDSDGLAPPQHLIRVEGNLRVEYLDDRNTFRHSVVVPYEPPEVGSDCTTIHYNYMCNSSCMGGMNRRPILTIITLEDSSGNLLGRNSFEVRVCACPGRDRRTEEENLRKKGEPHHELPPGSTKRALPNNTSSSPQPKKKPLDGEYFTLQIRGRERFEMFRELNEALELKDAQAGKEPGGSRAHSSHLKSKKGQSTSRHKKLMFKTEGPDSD
Hepatocyte nuclear factor 4-alpha (Homo sapiens), sequence (P41235 whole entry, looked up): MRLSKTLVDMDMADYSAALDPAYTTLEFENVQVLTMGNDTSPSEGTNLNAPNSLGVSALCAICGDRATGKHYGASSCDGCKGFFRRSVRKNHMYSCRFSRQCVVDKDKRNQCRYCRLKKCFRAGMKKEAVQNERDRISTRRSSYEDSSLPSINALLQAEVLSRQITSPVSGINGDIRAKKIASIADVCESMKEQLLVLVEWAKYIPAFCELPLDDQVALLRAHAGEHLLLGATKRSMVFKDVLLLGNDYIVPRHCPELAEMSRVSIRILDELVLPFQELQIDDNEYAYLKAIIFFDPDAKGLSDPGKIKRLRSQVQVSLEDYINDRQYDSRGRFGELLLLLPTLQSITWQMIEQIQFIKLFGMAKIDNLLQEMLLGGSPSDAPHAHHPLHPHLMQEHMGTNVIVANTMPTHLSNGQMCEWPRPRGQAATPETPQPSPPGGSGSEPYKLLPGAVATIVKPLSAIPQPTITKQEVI
Retinoic acid receptor RXR-alpha (Homo sapiens), sequence (P19793 whole entry, looked up, the tested form may be a part): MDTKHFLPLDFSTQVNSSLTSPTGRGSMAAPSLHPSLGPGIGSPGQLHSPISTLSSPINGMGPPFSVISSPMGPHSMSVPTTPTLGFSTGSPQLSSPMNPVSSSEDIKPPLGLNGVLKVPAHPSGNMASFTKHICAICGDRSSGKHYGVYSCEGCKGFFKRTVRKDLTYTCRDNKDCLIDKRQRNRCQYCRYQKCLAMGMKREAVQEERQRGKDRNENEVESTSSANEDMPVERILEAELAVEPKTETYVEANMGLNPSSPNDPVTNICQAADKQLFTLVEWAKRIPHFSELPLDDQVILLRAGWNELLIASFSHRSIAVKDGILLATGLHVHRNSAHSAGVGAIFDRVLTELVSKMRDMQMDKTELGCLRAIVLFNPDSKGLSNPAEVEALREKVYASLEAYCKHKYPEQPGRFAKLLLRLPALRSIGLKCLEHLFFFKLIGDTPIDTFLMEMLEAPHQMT
human Retinoid X Receptor beta (RXRb), RXRB (gene 6257), sequence (P28702 whole entry, looked up, the tested form may be a part): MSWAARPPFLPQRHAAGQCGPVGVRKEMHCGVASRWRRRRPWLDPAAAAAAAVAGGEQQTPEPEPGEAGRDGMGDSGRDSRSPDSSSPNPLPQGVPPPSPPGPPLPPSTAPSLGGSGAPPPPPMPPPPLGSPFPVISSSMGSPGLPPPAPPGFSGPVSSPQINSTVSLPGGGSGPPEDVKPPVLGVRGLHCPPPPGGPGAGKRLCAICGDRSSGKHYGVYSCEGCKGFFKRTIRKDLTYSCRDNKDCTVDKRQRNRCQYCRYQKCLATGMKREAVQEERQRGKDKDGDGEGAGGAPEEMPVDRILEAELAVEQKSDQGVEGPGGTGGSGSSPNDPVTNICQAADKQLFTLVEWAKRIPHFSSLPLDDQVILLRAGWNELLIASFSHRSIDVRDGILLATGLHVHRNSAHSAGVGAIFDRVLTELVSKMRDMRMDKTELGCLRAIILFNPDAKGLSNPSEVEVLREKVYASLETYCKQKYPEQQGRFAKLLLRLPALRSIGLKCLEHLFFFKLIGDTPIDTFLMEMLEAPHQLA

Turning to `O=S(=O)(c1ccccc1)c1ccccc1`, the molecule was called inactive in [1], in assay [2], in [3], in [4], in assay [5] and in assay [6]. Further, the molecule was called inactive in [7], in assay [8], in assay [10], in [11], in assay [12] and in assay [13]. Also, the outcome in assay [14] was inactive. In [9], the AC50 (as a rule, the concentration giving half of the maximal activity seen) was 10.3 µM (active).

As to `N#CCCCl`, the outcome in assay [1], in [2], in [15], in assay [3], in assay [6] and in assay [8] was inactive. For the same molecule, the call in assay [16], in assay [17], in [18], in [9], in [10] and in assay [19] was inactive. The result in assay [11], in assay [12], in assay [13] and in [20] was inactive.

As to `O=C(O)C(Br)Br`, the outcome in [15], in [3], in assay [5], in assay [7], in [8] and in [17] was inactive. Moreover, the molecule was called inactive in assay [10], in [11], in assay [12], in [13], in assay [20] and in [14].

`COC(C)(C)CCC[C@H](C)C/C=C/C(C)=C/C(=O)OC(C)C`: the results for the half-maximal activity concentration (AC50) in [2] and in assay [9] were 82.3 µM (active) and 16.3 µM (active), respectively. In addition, the molecule was called inactive in [3], in assay [6], in [7], in assay [16], in [18] and in assay [10]. For the same molecule, the molecule was classed as inactive in [19], in [11], in assay [13], in [20] and in [14].

Turning to `Cc1cc(C)c(C2=C(OC(=O)CC(C)(C)C)C3(CCCC3)OC2=O)c(C)c1`, the call in assay [1], in assay [15], in assay [3], in assay [4], in assay [5] and in [6] was inactive. For the same molecule, the molecule was classed as inactive in assay [7], in assay [8], in assay [16], in assay [17] and in [9]. Moreover, the AC50 in assay [2] was 104 µM (active); in assay [18], 145 µM (active).
